The text below walks through data of the supplement of paper PMC6555819.

Common to all, as to assay: PBM binding z-score (relative to random genomic background probes); higher = stronger binding; sequences stand for … in GC…GCGATTGACAGCGTAGAATGAAGG
Assay [1] concerns FXR:RXRa (NR concentration 270 nM, RXRa partner concentration 90 nM). The method in brief:
(§1)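 Probes were double-stranded and carried 34-nt variable regions with direct-repeat seeds, single-nucleotide variants, half-site ablations and random human genomic background sequences, printed on custom Agilent 4×180K protein-binding microarrays. Arrays were incubated 1 h with ligand-free nuclear receptor dimers in PBS pH 7.4, 2% milk, 0.02% Triton X-100, 1 mM DTT, 0.2 mg/mL BSA and 0.4 mg/ml salmon testes DNA. Antibodies against each partner (one per run) detected binding, and scanned fluorescence was regression-normalized. Binding z-scores use the random background probes as reference.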

The subject of assay [2] is LXRa:RXRa (NR concentration 270 nM, RXRa partner concentration 90 nM). The method in brief: as §1
Assay [3] has as its system LXRa homodimer (NR concentration 270 nM). In outline:
as §1

The test system of assay [4] is LXRb:RXRa (NR concentration 270 nM, RXRa partner concentration 90 nM). In outline: as §1
Assay [5] deals with LXRb homodimer (NR concentration 270 nM). In outline:
as §1

In assay [6] the test system is PPARa:RXRa (NR concentration 270 nM, RXRa partner concentration 90 nM). The method in brief: as §1
The test system of assay [7] is PPARg:RXRa (NR concentration 180 nM, RXRa partner concentration 90 nM). The method in brief: as §1
Assay [8] relates to PPARg:RXRa 270nM:90nM, anti-RXR (NR concentration 270 nM, RXRa partner concentration 90 nM). The method in brief: as §1
Assay [9] has as its system PPARg:RXRa 30nM:10nM, anti-RXR (NR concentration 30 nM, RXRa partner concentration 10 nM). The method in brief:
as §1

The subject of assay [10] is PPARg:RXRa 90nM:30nM, anti-RXR (NR concentration 90 nM, RXRa partner concentration 30 nM). In outline: as §1
The test system of assay [11] is PPARg:RXRa DBDmut IVT, anti-RXR (DBD mutation: RXRa K156A/R161A, NR concentration 270 nM, RXRa partner concentration 90 nM). In outline: as §1
Assay [12] relates to PPARg:RXRa IVT, anti-PPARg (NR concentration 270 nM, RXRa partner concentration 90 nM). In outline:
as §1

Assay [13] relates to PPARg DBDmut:RXRa IVT, anti-PPARg (DBD mutation: PPARg1 K132A/R137A, NR concentration 270 nM, RXRa partner concentration 90 nM). The method in brief:
as §1

For assay [14], the system named is PPARg DBDmut IVT, anti-PPARg (DBD mutation: PPARg1 K132A/R137A, NR concentration 270 nM). In outline: as §1
Assay [15] relates to PPARg homodimer (NR concentration 180 nM). The method in brief: as §1
Assay [16] concerns PXR:RXRa (NR concentration 270 nM, RXRa partner concentration 90 nM). In outline: as §1
Assay [17] relates to PXR homodimer (NR concentration 270 nM). In outline: as §1
Assay [18] relates to RARa:RXR (NR concentration 270 nM, RXRa partner concentration 90 nM). In outline: as §1
For assay [19], the system named is RARa homodimer (NR concentration 270 nM). In outline: as §1
In assay [20] the test system is RARb:RXRa (NR concentration 270 nM, RXRa partner concentration 90 nM). The method in brief:
as §1

With TCTTGTAGATCAACATGAGGTTAAGAAAGATCGA, the PBM binding z-score in assay [1] is 0.309; in assay [2], 1.61; in [3], 0.535; in assay [4], 1.19; in assay [5] it was 0.134; in assay [6], 1.62. Also, the PBM binding z-score in assay [7] was 0.344; in assay [8], 1.66; in assay [9] it was 2.62; in assay [10] it was 2.31; in [11], 1.66; in assay [12], 1.07. Also, the PBM binding z-score in assay [13] was 1.29; in assay [14], 1.12; in assay [15] it was -0.107; in assay [16] it was 1.22; in assay [17], -0.155; in assay [18] it was 1.53. Also, the figures for the PBM binding z-score in assay [19] and in assay [20] were 0.226 and 0.619, respectively.
For GTACCAAAGTGAATAGGTCGTTGATGAGTAGGCG, the PBM binding z-score in assay [1] was -0.437; in assay [2], -0.179; in assay [3] it was 0.178; in assay [4] it was -0.156; in assay [5], -0.573; in assay [6], 0.468. Besides, the PBM binding z-score in assay [7] was 0.56; in assay [8] it was 0.234; in [9], 0.0456; in assay [10], -0.0827; in assay [11], -0.402; in assay [12], -0.0847. The PBM binding z-score in assay [13] is 0.259; in assay [14], -0.53; in assay [15], 0.312; in assay [16], -0.00367; in assay [17], -0.196; in assay [18], 0.176. Besides, the values for the PBM binding z-score in assay [19] and in [20] were 0.281 and 0.279, respectively.
With ACTAGCAGGCCAAGTTTAGGTCACTCAAACAAAG, the PBM binding z-score is 0.818 in assay [1]; 0.384 in assay [2]; 0.281 in assay [3]; 0.929 in [4]; -0.282 in assay [5]; 1.6 in assay [6]. Also, the PBM binding z-score in [7] is 0.288; in assay [8] it was 0.528; in assay [9] it was -0.151; in assay [10] it was 0.000314; in assay [11], 0.729; in assay [12] it was 1.54. Besides, the PBM binding z-score is -0.154 in assay [13]; -0.113 in assay [14]; 0.824 in assay [15]; 0.86 in assay [16]; 0.177 in assay [17]; 1.7 in assay [18]. Further, the PBM binding z-score was -0.431 in assay [19] and 2.33 in assay [20].
As for CCAGACAGGTGAAAGGTAACTGAGTCTGGTACGC, the PBM binding z-score was 0.744 in assay [1]; 0.866 in assay [2]; -0.565 in [3]; 0.528 in assay [4]; -0.541 in [5]; 3.52 in assay [6]. The PBM binding z-score in [7] is 6.16; in assay [8], 6.38; in assay [9] it was 4.81; in [10], 5.99; in [11] it was 2.15; in assay [12], 3.28. For the same sequence, the PBM binding z-score in assay [13] is -0.148; in [14], -0.636; in assay [15] it was 1.11; in assay [16] it was 0.918; in [17], -0.224; in assay [18], 1.83. Besides, the PBM binding z-score in [19] stood at 0.0845; in assay [20], 1.28.
As for CCTGCTAGGTCACTGGTCAGCTAAAGCAGCTCGC, the PBM binding z-score in assay [1] is 3.06; in assay [2] it was 2.12; in [3], -0.0651; in assay [4], 1.42; in assay [5] it was 0.0623; in [6], 3.29. Besides, the PBM binding z-score in assay [7] was 3.55; in [8], 4.04; in [9], 1.31; in [10], 3.18; in assay [11], 4.87; in [12], 4.51. Moreover, the PBM binding z-score in [13] is 0.683; in [14], -0.736; in assay [15], 1.51; in assay [16], 1.27; in [17], -0.378; in assay [18], 2.08. Moreover, the PBM binding z-score in assay [19] is -0.0661; in [20], 3.92.
For the sequence CCTACTGGGCCAAAGGTCATTGAATCCAATGCTC, the PBM binding z-score worked out at 4.76 in assay [1]; 5.09 in assay [2]; 3.62 in assay [3]; 4.91 in assay [4]; 0.849 in [5]; 6.45 in assay [6]. Moreover, the PBM binding z-score in assay [7] amounted to 11.2; in assay [8] it was 9.74; in [9], 10.1; in [10], 10.8; in assay [11] it was 5.12; in [12], 6.72. The PBM binding z-score in assay [13] was -0.082; in assay [14], 0.0276; in [15], 3.57; in assay [16], 5.26; in assay [17] it was 1.68; in assay [18] it was 5.79. Moreover, the PBM binding z-score in assay [19] amounted to 0.758; in assay [20] it was 4.52.
For AATAGAGGGTCATCGTAGGCCAGAGTACGCACAG, the PBM binding z-score amounted to 6.8 in [1]; 6.19 in assay [2]; 1.56 in [3]; 3.89 in [4]; 0.604 in assay [5]; 5.5 in [6]. For the same sequence, the PBM binding z-score was 5.46 in assay [7]; 5.11 in [8]; 2.13 in [9]; 3.89 in [10]; 3.35 in assay [11]; 4.01 in assay [12]. Further, the PBM binding z-score came out at 0.835 in [13]; 0.46 in [14]; 2.99 in assay [15]; 4.34 in assay [16]; 0.066 in assay [17]; 4.67 in assay [18]. For the same sequence, the PBM binding z-score in assay [19] is 1.33; in [20], 4.25.
